LMP1 NFkB inh = Epstein-Barr LMP1 NF-kappaB reporter inhibition; LMP1-induced NF-kappaB luciferase reporter cells, luminescence; inhibition, % at 12.5 µM; 350,000 tested, 0.69% active; in the data active = inhibition above about 41%; inconclusive = no clear call, values can overlap the other calls;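 also: 0% = neutral control wells and 100% = reference inhibitor control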
PAX8 inh HTS = inhibitors of PAX8 transcriptional activity in RMG-I cells | inhibition, % at 12.6 µM | RMG-I TPO-luciferase reporter, SteadyGlo, 24 h | 360,000 tested, 1.2% active;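 active = mean replicate inhibition at least 60% with every replicate also reaching 60%; inconclusive = only one of the two criteria is met; inactive = mean below 60% and not all replicates reaching 60%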;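 also: luciferase light reporting Pax8 driven TPO promoter activity; plate controls were median of neutral control wells for no effect and mitoxantrone controls for full effect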
HIV Env fusion = blocks HIV Env-driven cell-cell fusion | HeLa-JRFL Env/CEM21 cell fusion, luciferase | inhibition, % at 12.3 µM | 360,000 tested, 1.1% active | AID 651610;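 active = mean replicate inhibition score of at least 50 and every replicate individually at or above 50; inconclusive = only one of the two criteria met; inactive = mean below 50 and not all replicates reaching 50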;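 also: 0% = plate neutral controls and 100% = maraviroc near 300 nM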
Shn3 3UTR inh = inhibitors of Schnurri-3 3'UTR reporter in osteoblasts; Clone20 osteoblast Shn3 3'UTR firefly luciferase, 24 h; inhibition, % at 12.5 µM; 360,000 tested, 0.52% active; AID 588674;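 active = mean inhibition of at least 75% with every replicate also reaching 75%; inconclusive = mean inhibition at least 75% but some replicate below; inactive = mean inhibition below 75%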;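 also: 0% = median of neutral control wells and 100% = pilot-screen positive control compound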
NSD2 HMT inh = blocks human histone methyltransferase NSD2; inhibition, % at 12.5 µM; 310,000 tested, 0.54% active; NSD2 peptide methylation, AlphaScreen, 120 min; in the data active = inhibition above about 50%
Target sequence (O96028 whole entry, looked up): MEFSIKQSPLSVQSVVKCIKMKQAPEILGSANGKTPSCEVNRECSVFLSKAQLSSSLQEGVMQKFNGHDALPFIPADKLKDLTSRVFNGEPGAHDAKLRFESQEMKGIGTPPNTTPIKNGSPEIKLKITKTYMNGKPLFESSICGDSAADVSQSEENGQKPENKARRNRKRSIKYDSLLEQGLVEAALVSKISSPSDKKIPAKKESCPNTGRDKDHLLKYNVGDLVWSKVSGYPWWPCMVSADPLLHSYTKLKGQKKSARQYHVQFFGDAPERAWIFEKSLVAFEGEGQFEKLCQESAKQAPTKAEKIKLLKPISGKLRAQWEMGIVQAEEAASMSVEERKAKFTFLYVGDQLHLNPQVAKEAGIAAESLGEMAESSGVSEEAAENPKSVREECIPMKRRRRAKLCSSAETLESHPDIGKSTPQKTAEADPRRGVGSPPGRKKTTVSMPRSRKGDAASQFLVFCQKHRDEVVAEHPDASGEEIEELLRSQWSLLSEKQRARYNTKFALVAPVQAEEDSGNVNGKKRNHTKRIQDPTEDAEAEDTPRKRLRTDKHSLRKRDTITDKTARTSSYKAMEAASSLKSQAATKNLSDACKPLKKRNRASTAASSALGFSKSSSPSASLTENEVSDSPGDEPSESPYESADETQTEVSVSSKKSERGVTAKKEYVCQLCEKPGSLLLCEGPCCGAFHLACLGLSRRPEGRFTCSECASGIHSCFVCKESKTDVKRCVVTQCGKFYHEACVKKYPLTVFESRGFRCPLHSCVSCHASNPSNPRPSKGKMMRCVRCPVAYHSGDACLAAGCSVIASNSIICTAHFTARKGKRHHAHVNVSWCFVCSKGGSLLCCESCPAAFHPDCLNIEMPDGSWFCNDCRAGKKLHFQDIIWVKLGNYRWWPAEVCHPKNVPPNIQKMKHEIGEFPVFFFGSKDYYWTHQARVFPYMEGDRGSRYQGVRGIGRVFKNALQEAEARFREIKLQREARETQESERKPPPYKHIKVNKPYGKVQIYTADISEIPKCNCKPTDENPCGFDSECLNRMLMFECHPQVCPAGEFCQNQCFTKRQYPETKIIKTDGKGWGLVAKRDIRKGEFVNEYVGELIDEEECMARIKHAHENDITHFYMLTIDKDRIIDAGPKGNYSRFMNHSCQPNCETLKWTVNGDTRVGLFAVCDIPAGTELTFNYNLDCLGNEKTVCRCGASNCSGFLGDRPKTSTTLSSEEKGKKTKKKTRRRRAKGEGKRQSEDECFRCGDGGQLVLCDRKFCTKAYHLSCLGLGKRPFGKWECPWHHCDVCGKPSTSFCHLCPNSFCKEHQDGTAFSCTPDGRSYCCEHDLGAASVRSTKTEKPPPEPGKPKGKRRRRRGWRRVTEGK
N-glyco inh = N-linked glycosylation inhibition | D54 ERlucT glycosylation luciferase reporter, 24 h; percent of 100 nM tunicamycin response | reporter increase, % at 12.5 µM | 360,000 tested, 0.23% active | AID 588692;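 active = mean luciferase reporter signal, scaled so untreated is 0 and the glycosylation-blocking control 100, at or above a set limit in every replicate; inconclusive = mean reaches the limit but not every replicate does; inactive = mean below the limit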;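 also: luciferase carries N-glycosylation sites so blocking glycosylation raises the light; 0% = median of neutral control wells and 100% = median of 100 nM tunicamycin wells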
Starred values were filed as active, the others as inactive; ? = inconclusive; / = no result given; ! = not active in a repeat; [ ] = remark or other dose. Shown are actives, neighbours in structure and some others; about 2.8% of the full set was active somewhere.

SMILES	LMP1 NFkB inh	PAX8 inh HTS	HIV Env fusion	Shn3 3UTR inh	NSD2 HMT inh	N-glyco inh
CN(C)CCCN(C(=O)CCOc1ccccc1)c1nc2ccc(F)cc2s1	24	86*	10	-16	-4	-17
O=c1ccc2[n+]([O-])c3ccc(O)cc3oc-2c1	-3	81*	30	-28	102*	5
CCOc1ccc2c(C)c(Cl)c(=O)oc2c1	64*	/	/	-5	0	1
O=C(O)COc1ccc(/C=C/C(=O)c2ccc(C3CCCCC3)cc2)cc1	-15	-40	-48	-2	31	4
C[C@H](CO)N1C[C@H](C)[C@H](CN(C)Cc2ccc3cccnc3c2)OCc2cn(nn2)CCCC1=O	/	-10	/	/	/	/
COc1ccc2c3c(n(C)c2c1)[C@@H](CO)N(C(=O)C1CC1)CC31CCN(C)CC1	/	/	-1[16.7 µM]	/	/	/
CCCCOC(=O)n1c(=O)oc2cc(S(=O)(=O)N3CCCCC3)ccc21	7	/	56*	18	-2	-1
Cc1nn(C)c(Cl)c1NC(=O)OCc1ccc(Cl)cc1Cl	15	14	73*	77	-2	-3
C[C@H](CO)N1C[C@H](C)[C@@H](CN(C)C(=O)Nc2ccc(C(F)(F)F)cc2)OCCCC[C@H](C)Oc2ccc(NS(=O)(=O)c3cccs3)cc2C1=O	/	65*	24[16.7 µM]	/	/	/
CC(C)N(CCC(=O)c1ccc2ccccc2c1)Cc1ccccc1	7	39	-13	94*	/	-9
O=C(NN=Cc1c(O)ccc2ccccc12)C1CC1	2	/	21	77	-3	-3
CSc1nnc(NC(=O)c2nc(S(=O)(=O)Cc3ccccc3F)ncc2Cl)s1	13	1	-187	96*	/	-9
CCN(C[C@H]1N[C@H](CO)[C@H]1c1ccc(-c2ccccc2)cc1)C(=O)COC	/	-2	/	/	/	/
Cc1ccc(C)c(NC(=S)NC(NC(=O)N(C)C)C(Cl)(Cl)Cl)c1 (stereo not given)	-1	/	/	-1	0	0
COc1ccc(CNc2nc3ccccc3n2CCN2CCCCC2)cc1	7	-15	9	38	-2	-1
CCOc1ccc(N2CC(C(=O)Nc3cccc(S(=O)(=O)N4CCCCC4)c3)CC2=O)cc1 (stereo not given)	1	28	-4	10	3	1
COc1ccccc1S(=O)(=O)N(C)C[C@@H]1Oc2cc(C#CCC(C)C)ccc2S(=O)(=O)N([C@H](C)CO)C[C@H]1C	/	/	24[16.7 µM]	/	/	/
C[C@H](CO)N1C[C@H](C)[C@@H](CN(C)Cc2ccccc2)Oc2ccc(NC(=O)CCCCCC(=O)Nc3ccccc3N)cc2C1=O	24	19	6	-23	/	29*
COc1ccc(-n2c(-c3ccc(Cl)cc3)c[n+]3c2CCc2ccccc2-3)cc1	4	94*	38	76	6	4
C[C@@H]1CN([C@H](C)CO)C(=O)c2cc(NC(=O)Nc3ccc(C(F)(F)F)cc3)ccc2O[C@@H](C)CCCCO[C@@H]1CN(C)C(=O)CCCN(C)C	/	4	6[16.7 µM]	/	/	/
C[C@H](CO)N1C[C@H](C)[C@@H](CN(C)Cc2ccc(Cl)c(Cl)c2)OCCCC[C@H](C)Oc2ccc(NS(=O)(=O)c3ccccc3)cc2C1=O	/	84*	22[16.7 µM]	/	/	/
CO[C@H]1CN(C)C(=O)c2ccc(NC(=O)NC(C)C)cc2OC[C@@H](C)N(S(C)(=O)=O)C[C@@H]1C	/	-2	/	/	/	/
CS(=O)(=O)Nc1ccc2c(c1)[C@H]1C[C@H](CC(=O)NCC(F)(F)F)O[C@H](CO)[C@H]1O2	/	5	4[16.7 µM]	/	/	/
CCS(=O)(=O)c1nc(S(=O)(=O)c2ccc(C)cc2)c(N2CCN(CCO)CC2)s1	-6	23	4	-7	-3	-1
COc1ccc(-c2ccc(C3[C@@H]4CN(Cc5cc(OC)cc(OC)c5)C[C@H]3N4)cc2)cc1 (stereo not given in full)	/	86*!	/	/	/	/
SMILES	LMP1 NFkB inh	PAX8 inh HTS	HIV Env fusion	Shn3 3UTR inh	NSD2 HMT inh	N-glyco inh
CCc1cc2c(=O)c(-c3nc4ccccc4n3C)c(C(C)C)oc2c(CN2CCN(C)CC2)c1O	2	/	57*	-2	21	0
CC(CCc1ccco1)N(C)S(=O)(=O)c1csc(C(N)=O)c1 (stereo not given)	52*	-9	-12	3	-2	-1
O=C(Nc1ccc2c(c1)OCCO2)c1ccccn1	48*	20	29	29	-2	-18
CC(C(=O)Nc1ccccc1Br)c1ccc([N+](=O)[O-])cc1 (stereo not given)	10	16	14	-6	0	2
Cc1noc(C)c1NC(=O)Nc1ccc2c(c1)CC(=O)N([C@H](C)CO)C[C@@H](C)[C@H](CN(C)Cc1ccc3c(c1)OCO3)O2	/	-12	2[16.7 µM]	/	/	/
Cc1c(N=Cc2cc(Br)cc(Br)c2O)cccc1C(=O)O	68*	-13	20	-3	1	1
O=C(NC1CCC1)[C@H]1[C@H](CO)[C@H]2Cn3c(ccc(-c4cncnc4)c3=O)[C@@H]1N2CCc1ccccc1	/	-5	/	/	/	/
C[C@@H]1CN([C@@H](C)CO)C(=O)Cc2cc(NC(=O)Nc3ccc(F)cc3)ccc2O[C@H]1CN(C)Cc1ccc(Oc2ccccc2)cc1	/	?	18[16.7 µM]	/	/	/
Cc1ccc(NC(=O)CN2C(=O)NC(Cc3c[nH]c4ccccc34)C2=O)c(Br)c1 (stereo not given)	/	/	/	/	5	/
C[C@H](CO)N1C[C@H](C)[C@@H](CN(C)C(=O)c2ccccn2)Oc2cc(C#Cc3ccc(F)cc3)ccc2S1(=O)=O	/	/	8[16.7 µM]	/	/	/
C/C(=N\NC(=O)c1n[nH]c2c1CCC2)c1cccs1	74*	102*	?	72	-4	-21
COc1ccc(C=CC(=O)c2ccc(OCc3ccccc3)c(OC)c2)cc1OC	7	23	4	-15	1	10
CCN(CC)C(=O)CSc1n[nH]c(=O)n1CCc1ccccc1	-6	12	-7	1	-8	0
COc1cc(NC(=O)c2nccnc2N)cc(C(=O)Nc2cccc(C(F)(F)F)c2)c1	-34	76*	18	2	/	-1
O=C(Nc1cccc(Cl)c1)Nc1csc([N+](=O)[O-])c1	21	99*	?	30	-1	-4
O=C(Nc1cccc(S(=O)(=O)NC2=NCCC2)c1)C1CC(=O)N(c2ccc3c(c2)OCCO3)C1 (stereo not given)	5	-4	1	87*	0	-2
C=CCn1c(=NC(=O)c2ccc(S(=O)(=O)N3CCc4ccccc4C3)cc2)sc2cc(S(N)(=O)=O)ccc21	4	57	/	35	-1	-6
O=C(Nc1ccccc1Cl)N1C[C@@H]2[C@H](c3ccccc31)[C@@H](CO)N2C(=O)c1cccnc1	/	0	/	/	/	/
COc1cc(/C=C/C(=O)N2C(=O)c3cccc(N)c3C2=O)cc(OC)c1OC	-30	1	-60	-19	/	14
Cc1nc2sc(-c3ccccc3)cc2c(=O)n1N	62*	41	-12	/	-3	-20

High-throughput results: PubChem BioAssay, Broad Institute
